Measurements taken from PMC4336329 (PLoS ONE, 2015).
Hit rate of the full screen: of about 310,000 compounds, about 2,200 (0.71%) showed an effect of 50% or more. Effects have a minus sign here. What follows is part of a selection rich in strong results, with near analogues and random picks from the rest.

Biological target: human ether-à-go-go-related gene (hERG) potassium channel (human, UniProt Q12809)
Assay: primary screen, population patch clamp on CHO cells stably expressing hERG; higher = less effect of the substance

Sequence of human ether-à-go-go-related gene (hERG) potassium channel (Q12809 whole entry, looked up): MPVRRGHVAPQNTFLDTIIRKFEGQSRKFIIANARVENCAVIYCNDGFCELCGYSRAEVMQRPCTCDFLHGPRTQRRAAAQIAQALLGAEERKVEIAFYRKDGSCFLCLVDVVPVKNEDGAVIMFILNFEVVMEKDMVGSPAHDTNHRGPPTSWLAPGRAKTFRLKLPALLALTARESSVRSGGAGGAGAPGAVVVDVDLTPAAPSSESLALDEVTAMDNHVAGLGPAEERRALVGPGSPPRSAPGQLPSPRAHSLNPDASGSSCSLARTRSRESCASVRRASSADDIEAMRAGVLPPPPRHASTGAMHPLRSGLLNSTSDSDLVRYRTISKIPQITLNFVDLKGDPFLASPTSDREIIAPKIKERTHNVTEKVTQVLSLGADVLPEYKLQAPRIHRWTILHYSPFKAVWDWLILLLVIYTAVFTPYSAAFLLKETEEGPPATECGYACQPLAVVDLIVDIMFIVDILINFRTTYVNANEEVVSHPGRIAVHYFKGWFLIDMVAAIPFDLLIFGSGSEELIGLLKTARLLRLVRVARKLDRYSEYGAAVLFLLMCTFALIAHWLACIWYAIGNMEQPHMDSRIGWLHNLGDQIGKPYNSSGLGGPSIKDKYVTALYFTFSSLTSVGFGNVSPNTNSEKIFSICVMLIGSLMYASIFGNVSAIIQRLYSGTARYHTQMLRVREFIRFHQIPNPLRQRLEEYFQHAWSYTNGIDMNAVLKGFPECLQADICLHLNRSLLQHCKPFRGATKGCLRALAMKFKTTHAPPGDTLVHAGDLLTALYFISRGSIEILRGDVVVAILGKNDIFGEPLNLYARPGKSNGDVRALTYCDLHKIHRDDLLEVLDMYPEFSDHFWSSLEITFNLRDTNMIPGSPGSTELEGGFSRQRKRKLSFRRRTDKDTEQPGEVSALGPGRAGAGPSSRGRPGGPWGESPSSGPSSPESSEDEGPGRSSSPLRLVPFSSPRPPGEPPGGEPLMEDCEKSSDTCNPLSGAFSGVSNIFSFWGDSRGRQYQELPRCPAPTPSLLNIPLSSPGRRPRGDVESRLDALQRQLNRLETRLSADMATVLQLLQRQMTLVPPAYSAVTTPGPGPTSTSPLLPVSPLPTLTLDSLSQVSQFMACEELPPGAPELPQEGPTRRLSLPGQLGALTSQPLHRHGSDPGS

Structure (SMILES)	hERG current change (%, negative = inhibition) at 1uM [%]
CCN1C(=O)/C(=C/c2ccc(N(CC)CC)cc2OC)C(=O)NC1=S	5.05
Cc1ccc(Sc2cc(NCCCO)c([N+](=O)[O-])c3nonc23)cc1	5.43
CCCN1CCN(C(=O)c2oc3ccccc3c2NC(=O)COc2ccc(OC)cc2)CC1	-46.3
COc1ccc(C2c3ccc(O)cc3Oc3ncn(Cc4ccco4)c(=N)c32)cc1OC (stereo not shown)	-75.9
O=C(CCn1c(=O)c2ccccc2n(Cc2cccnc2)c1=O)NCc1ccc2c(c1)OCO2	9.51
Cl.c1ccc2c(Nc3ccc4c(c3)OCCO4)c3c(nc2c1)CCC3	-13.9
CCOC(=O)C1(CC2CCCCO2)CCN(Cc2nccn2-c2cccc(C)c2)CC1 (stereo not shown)	-1.48
O=c1[nH]c(=O)n(CCc2ccc(F)cc2)c(O)c1/C=N/N1CCCCC1	11.7
CCc1ccccc1OCCCCN1CCCC1.O=C(O)C(=O)O	-2.73
Cc1nn(CC(=O)N2CCOCC2)c(=O)c2nn(-c3ccccc3)c(C)c12	16.5
CC(C)Cn1c(SCC(=O)N2CCN(C(=O)c3ccco3)CC2)nc2ccccc2c1=O	-42.9
Cc1ccc(NC(=O)/C=C/c2ccc([N+](=O)[O-])s2)c(C)c1	10.5
O=C(NCCN1CCOCC1)/C(=C/c1ccccc1)NC(=O)c1ccccc1	3.35
Cc1cccn2c(=O)c3cc(C(=O)NCC4CCCO4)c(=N)n(Cc4ccc(F)cc4)c3nc12 (stereo not shown)	-80.4
Cc1ccc([N+](=O)[O-])c(OCCCN2CCC(Cc3ccccc3)CC2)c1.O=C(O)C(=O)O	-95.8
Cn1c([O-])c(Cc2cccc(Cl)c2Cl)c(=O)n(C)c1=O.[NH4+]	17.5
O=[N+]([O-])c1ccc(OCC(O)CN2CCN(c3ccccc3F)CC2)cc1 (stereo not shown)	-77.6
COc1ccc(OCC(=O)N2CCN(C(=O)COc3ccccc3)CC2)cc1	-24.7
Cc1ccc(-c2cc(C(=O)NCCc3ccccn3)c3ccccc3n2)c(C)c1	-13.8
Cc1ccc(Nc2nc(N)nc(CN3CCN(Cc4ccc5c(c4)OCO5)CC3)n2)cc1Cl	-34.6
O=C(NCCOc1ccccc1)C1CCC(=O)N(CCc2ccc(Cl)cc2)C1 (stereo not shown)	-45
N#Cc1ccc(CSc2nnc(-c3cccnc3)n2-c2ccccc2)cc1	-26.5
COCc1cc(CN2CCN(Cc3ccsc3)C(CCO)C2)ccc1OC (stereo not shown)	-56.6
Cc1ccc(NC(=O)CN2C(=O)NC(C)(c3ccc(Cl)cc3)C2=O)cc1 (stereo not shown)	14.4
c1ccc(CCCCN2C(Nc3ccccc3)=NC[C@@H]2Cc2ccccc2)cc1	-39.7
OCCC1CN(Cc2ccc(F)cc2)CCN1CCc1ccccc1 (stereo not shown)	-48
Cl.OC(COCC1COc2ccccc2O1)CN1CCN(c2ccc(F)cc2)CC1 (stereo not shown)	-57.6
Cc1ccc(SCC(=O)Nc2ccc(N3CCN(C)CC3)c(F)c2)c(C)c1	-47.8

Structure (SMILES)	hERG current change (%, negative = inhibition) at 1uM [%]
CCOc1ccc(NC(=O)N(CCC(C)C)C2CCN(C(C)=O)CC2)cc1	7.21
COc1ccc(/C=C(\NC(=O)c2ccc(Cl)cc2)C(=O)NCCCN2CCOCC2)cc1OC	9.09
Fc1ccc(Cn2nnc(-c3ccc(Cl)cc3)n2)cc1	11.5
Cc1ccc(CN2C3CCCC2CC(NC(=O)c2ccc(C)cc2)C3)cc1 (stereo not shown)	-77.3
CCCCCCCCC[n+]1cccc2c3ccccc3ccc21.[Br-]	-91.7
CCCCS(=O)(=O)N1CCC(C(=O)Oc2ccc(Cl)cc2)CC1	17.9
O=C(CCN1CCN(CC(=O)Nc2ccccc2Cl)CC1)Nc1ccccc1F	-54
O=C(CSc1nnc(-c2ccco2)n1Cc1ccccc1)c1ccccc1	8.89
CCOC(=O)C1(Cc2ccc(Cl)cc2)CCN(C(C)Cc2ccc(O)c(OC)c2)CC1 (stereo not shown)	-7.39
CCCCNC(=O)c1cc2c(=O)n3cccc(C)c3nc2n(Cc2ccccc2)c1=N	-80.7
COC(=O)c1[nH]c2ccccc2c1NC(=O)CN1CCN(Cc2ccc3c(c2)OCO3)CC1	-70.3
C#CCNC(=O)C1CCN(c2cc(C)nc(-c3ccccc3)n2)CC1	-8.78
Cn1c(CCN2CCN(c3ccccn3)CC2)nc2cc(NS(=O)(=O)c3ccc(Cl)cc3)ccc21	-69.2
Cc1ccc(S(=O)(=O)c2cc3c(=O)n4ccccc4nc3n(C3CCCC3)c2=N)cc1	3.8
Cc1cc2cc3c(=O)[nH]c(=O)[nH]c3nc2cc1C	12.1
O=C(Nc1ccnn1C1CCN(C2CCCCC2)CC1)c1ccccc1	12.1
COC(=O)/C=C\C(=O)Nc1cccc([N+](=O)[O-])c1	8.24
O=C(NCCCn1ccnc1)/C(=C\c1ccccc1F)NC(=O)c1ccccc1	-42.5
COCCCNC(=S)N1CCN(c2ccccc2)CC1	18.3
COc1ccc(CCC(C)N2CCC(CO)(Cc3ccccc3)CC2)cc1 (stereo not shown)	-31.6
N#Cc1c2c(c(Nc3ccccc3)n3c1nc1ccccc13)CCC2	10.4
Cc1cccc(OCC(=O)Nc2ccc3c(c2)nc(CCN2CCN(c4ccccn4)CC2)n3C)c1	-67
COc1cccc2c1OCC/C2=N\NC(=O)COc1ccccc1C	-13.9
CCc1ccccc1NC(=O)CCNS(=O)(=O)c1cc(Br)cnc1N	0.979
C/C=C/c1ccc(OCCNCc2ccccc2)c(OC)c1.O=C(O)C(=O)O	4.38
CCOc1cc(/C=C2\C(=O)ON=C2c2ccccc2)cc(Br)c1O	10.4
Cc1cc(-c2ccccc2)nc2cc(C(=O)N(Cc3ccccc3)Cc3ccccc3)nn12	-3.92
